Reference: PubChem BioAssay (NCATS)
Results filed as inconclusive are left out. Activity calls are given as the source filed them. Unless noted, the call rests on the fitted dose curve; in most records, active means well fitted curve in the direction sought with a large enough effect; inconclusive means small, poorly fitted or top-dose-only effect, or another doubt; inactive means no such curve, though single readings can be large; an effect the other way counts as inactive or inconclusive.

Tests used:
[1] = Cell Viability - BJ (AID 421; calls by dose curve;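 further: potency means the concentration at half of the fitted maximal effect; cells exposed to compound for 40 hours at 37 °C before readout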); conditions: BJ fibroblast viability, qHTS
How it was run: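 Normal human BJ foreskin fibroblasts, 1500/well in complete medium, treated 40 hr at 37 °C. Cellular ATP by CellTiter-Glo luminescence; normalized to DMSO and 100 uM tamoxifen, AC50 from Hill fit.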

[2] = Cell Viability - Jurkat (AID 426;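 active means dose-dependent loss of cell ATP signal giving a full or clear fitted curve, ranked by lower potency value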;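 further: potency means the concentration at half of the fitted maximal effect; cells exposed to compound for 40 hours at 37 °C before ATP read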); conditions: qHTS
How it was run: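 Cytotoxicity taken as drop in cellular ATP (CellTiter-Glo luminescence, 20 min room temperature) after 40 hr, 37C treatment of 5000 Jurkat Clone E6-1 cells per well; concentration-response fitted with Hill equation for AC50.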

[3] = Cell Viability - HepG2 (AID 433; calls by dose curve;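 further: potency means the concentration at half of the fitted maximal effect; potency for ATP loss meaning cytotoxicity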); conditions: qHTS
How it was run: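 Read-out is luciferase-based quantitation of cellular ATP as a measure of viable HepG2 cells after 40 h treatment at 37 °C. Signal decrease is scaled between DMSO-only and 100 uM tamoxifen controls, with AC50 fitted by the Hill equation.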

[4] = Cell Viability - MRC5 (AID 434; calls by dose curve;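 further: potency means the concentration at half of the fitted maximal effect; cells exposed to compound for 40 hours at 37 °C; potency reflects cytotoxicity seen as loss of intracellular ATP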); conditions: MRC5 lung fibroblast viability, qHTS
How it was run: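 AC50 values come from Hill-equation fits of intracellular ATP loss, measured by CellTiter-Glo luminescence. Normal lung fibroblasts (MRC5) had 40 hr compound treatment at 37 C, normalized between DMSO and 100 uM tamoxifen.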

[5] = Cell Viability - SK-N-SH (AID 435; calls by dose curve; further: potency means the concentration at half of the fitted maximal effect); conditions: SK-N-SH neuroblastoma cell viability qHTS
How it was run: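 Luminescent ATP signal served as the viability read-out after 40 hours of compound treatment of human neuroblastoma SK-N-SH cells. Concentration-response data, scaled between DMSO and 100 uM tamoxifen, gave AC50 values by standard Hill modeling.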

[6] = molecular target: Mitogen-activated protein kinase 10 (Mus musculus) (UniProt Q61831); experiment: JNK3 AlphaScreen Assay (AID 530; active means well fitted curve in either direction with a large enough effect, not every such curve was filed as active;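 further: kinase came from lysate of stimulated human HepG2 cells; signal reports phosphorylation of biotinylated GST-cJun 1-79 at Ser73 with 10 µM ATP; on the % scale 0 is the no-effect control and ±100 the full control effect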); conditions: JNK3 lysate, c-Jun phosphorylation; series mostly up to 57.1 µM
How it was run: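 qHTS titrations with 15 min compound pre-incubation before adding ATP (10 uM final). Read-out: AlphaScreen of Ser73-phosphorylated biotin-GST-cJun using HepG2 lysate JNK3 activated by IL-1β and TNFα.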

[7] = Cell Viability - N2a (AID 540); conditions: N2a mouse neuroblastoma cell viability; activity change, negative = cytotoxicity: at 92.2 µM (top of the series);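 further: plate controls were DMSO alone for no effect and tamoxifen control for full effect; nearly all actives have a fitted effect of over 45% in size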
How it was run: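 CellTiter-Glo ATP luminescence, read 20 min after reagent at room temperature, reported viability following 40 h compound treatment at 37 °C. N2a mouse neuroblastoma cells seeded 1500/well; Hill equation gave AC50.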

[8] = Cell Viability - NIH 3T3 (AID 541); conditions: NIH 3T3 cell viability, qHTS; activity change, negative = cytotoxicity: at 92.2 µM (top of the series);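 further: plate controls were DMSO alone for no effect and tamoxifen positive control for full effect; nearly all actives have a fitted effect of over 25% in size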
How it was run: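 Intracellular ATP (CellTiter-Glo luminescence, 20 min at room temperature) measured after 40 hr compound exposure at 37 °C of 1000 NIH 3T3 mouse fibroblasts/well in complete medium; AC50 derived by Hill-equation modelling of qHTS concentration-response curves.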

[9] = Cell Viability - H-4-II-E (AID 543); conditions: H-4-II-E rat hepatoma viability; series mostly up to 92.2 µM; further: on the % scale 0 is the no-effect control and ±100 the full control effect; nearly all actives have a fitted effect of over 35% in size
How it was run: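 CellTiter-Glo luminescence (intracellular ATP) measured after 40 h compound exposure at 37 °C in H-4-II-E rat hepatoma cells seeded at 1500/well. Values are AC50s fitted with the standard Hill equation.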

[10] = Cell Viability - SH-SY5Y (AID 544); conditions: SH-SY5Y neuroblastoma cell viability; viability change, negative = cytotoxic: at 92.2 µM (top of the series); further: nearly all actives have a fitted effect of over 55% in size
How it was run: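 Cytotoxicity measured via ATP-dependent luciferase luminescence (CellTiter-Glo) following 40 h, 37 °C exposure of 1500 SH-SY5Y cells per well. Concentration-response data were fitted with the standard Hill equation to give AC50.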

[11] = Cell Viability - Renal Proximal Tubule (AID 545); conditions: renal proximal tubule cells viability, primary cells of rat origin; series mostly up to 91.7 µM; further: nearly all actives have a fitted effect of over 40% in size
How it was run: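 Luminescent ATP signal (CellTiter-Glo) served as the viability read-out after 40 hr compound exposure of freshly isolated rat proximal tubule cells at 37 °C. Concentration-dependent ATP loss was fitted with the Hill equation to give AC50.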

[12] = Cell Viability - Mesenchymal (AID 546); conditions: mesenchymal cells viability, qHTS; series mostly up to 91.7 µM;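 further: cells exposed to compound for 40 hours before reading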
How it was run: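 CellTiter-Glo luminescence (intracellular ATP, 20 min room temperature) after 40 hr compound exposure at 37 °C of 1000 glomerulus-derived human kidney mesenchymal cells/well; AC50 values obtained by fitting qHTS concentration-response data to the Hill equation.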

[13] = Cellular Toxicity (caspase-3) Jurkat (AID 655); conditions: Jurkat caspase-3 activation, luminescence; caspase-3 activation: at 92.2 µM (top of the series), DMSO = 0%, tamoxifen = 100%;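 further: cells exposed to compound for 16 h at 37 °C before reading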
How it was run: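 5000 Jurkat cells/well; compound 16 hr, 37 °C; Caspase-Glo 3/7 added, 20 min RT; luminescence read. Norm: DMSO = 0%, tamoxifen 100 uM = 100%. AC50, Hill model.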

[14] = Cellular Toxicity (caspase-3) HUV-EC-C (AID 656); conditions: HUV-EC-C cells, caspase-3 activation (apoptosis), vehicle = 0, 100 µM tamoxifen = 100%; series mostly up to 92.2 µM
How it was run: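 qHTS; HUV-EC-C, 1000 cells/well; 5 hr settle, 16 hr cmpd, 37°C; Caspase-Glo 3/7, 20 min RT; luminescence. Norm: DMSO = 0%, tamoxifen 100 uM = 100%. Hill-fit AC50.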

[15] = Cellular Toxicity (caspase-3) SHSY5Y (AID 657); conditions: SH-SY5Y caspase-3 activation, DMSO zero, 10 µM staurosporine = 100%; series mostly up to 91.7 µM;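 further: cells exposed to compound for 16 hours at 37 °C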
How it was run: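 qHTS, SH-SY5Y, 1500 cells/well, 5 h pre-incubation 37 °C; compound 16 h 37 °C; Caspase-Glo 3/7 1 h RT; luminescence. Norm.: DMSO = 0, 10 uM staurosporine = 100%. Hill fit → AC50.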

[16] = Cellular Toxicity (caspase-3) BJ (AID 658); conditions: BJ fibroblasts, luminescence, normalized: DMSO 0%, staurosporine 100%; series mostly up to 91.7 µM;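 further: cells exposed to compound for 16 hours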
How it was run: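 Caspase-Glo 3/7 luminescence, read 1 hr after reagent at room temperature, in normal BJ fibroblasts exposed 16 hours at 37 °C. AC50 values from Hill-equation concentration-response, scaled between DMSO basal and 10 uM staurosporine as 100%.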

[17] = Cellular Toxicity (caspase-3) MRC-5 (AID 659); conditions: MRC-5 cells, luminescence, normalized: DMSO 0%, 10 µM staurosporine 100%; series mostly up to 91.7 µM
How it was run: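 Luminescent Caspase-Glo 3/7 read-out (1 h, room temperature) after a 16 h, 37 °C compound exposure of MRC-5 lung fibroblasts at 1500 cells/well. Concentration-response AC50 from Hill equation; 0% DMSO, 100% 10 uM staurosporine.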

[18] = Cell Viability - HUV-EC-C (AID 542); conditions: HUV-EC-C endothelial cell viability, qHTS; series mostly up to 92.2 µM; further: on the % scale 0 is the no-effect control and ±100 the full control effect; nearly all actives have a fitted effect of over 35% in size
How it was run: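 CellTiter-Glo luminescence measured ATP loss in HUV-EC-C cells (1000/well) after 40 hr compound exposure at 37 °C, in complete culture medium. Concentration-response data were Hill-fitted to give AC50.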

[19] = Cellular Toxicity (caspase-3) HepG2 (AID 654); conditions: HepG2 caspase-3 activation, luminescence; series mostly up to 92.2 µM;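 further: cells exposed to compound for 16 hours before reading; 0% = DMSO alone and 100% = caspase signal from 100 µM tamoxifen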
How it was run: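 Caspase 3/7 activation is measured as a luminescence increase (aminoluciferin substrate) after 16 h compound exposure of human hepatocarcinoma HepG2 cells. AC50 values are Hill fits, scaled between DMSO baseline and 100 uM tamoxifen stimulation.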

OC1CCCC1
inactive: Potency [1] > 92 µM | Potency [2] > 92 µM | Potency [3] > 92 µM | Potency [4] > 92 µM | Potency [5] > 92 µM | outcome [6] | activity change, negative = cytotoxicity [7] -9.14% | Potency [8] | Potency [9] | Potency [10] | Potency [11] | Potency [12] | caspase-3 activation [13] 0.809% | outcome [14] | outcome [15] | outcome [16] | outcome [17]

NC=O
inactive: Potency [1] > 92 µM | Potency [2] > 92 µM | Potency [4] > 92 µM | Potency [5] > 92 µM | outcome [6] | activity change, negative = cytotoxicity [7] 1.82% | Potency [8] | Potency [18] | Potency [10] | Potency [11] | Potency [12] | Potency [19] | caspase-3 activation [13] 2.21% | outcome [14] | outcome [15] | outcome [16] | outcome [17]

CC(=C/C=C/C(C)=C/C=C/C=C(C)/C=C/C=C(C)/C=C/C(=O)O)/C=C/C(=O)O
inactive: Potency [1] > 92 µM | Potency [2] > 92 µM | Potency [4] > 92 µM | Potency [5] > 92 µM | outcome [6] | activity change, negative = cytotoxicity [7] -0.984% | Potency [8] | Potency [18] | Potency [9] | Potency [10] | Potency [11] | Potency [19] | caspase-3 activation [13] -0.472% | outcome [14] | outcome [15] | outcome [16] | outcome [17]

COc1ccc(N)c(OC)c1
inactive: Potency [1] > 92 µM | Potency [2] > 92 µM | Potency [3] > 92 µM | Potency [4] > 92 µM | Potency [5] > 92 µM | outcome [6] | activity change, negative = cytotoxicity [7] -1.93% | Potency [8] | Potency [18] | Potency [9] | Potency [10] | Potency [11] | Potency [12] | Potency [19] | caspase-3 activation [13] 0.6% | outcome [14] | outcome [15] | outcome [16] | outcome [17]

CCOc1cc(OCC)c(C(C)=O)cc1OCC
inactive: Potency [1] > 92 µM | Potency [2] > 92 µM | Potency [4] > 92 µM | Potency [5] > 92 µM | outcome [6] | activity change, negative = cytotoxicity [7] -7.23% | Potency [8] | Potency [18] | Potency [9] | Potency [10] | Potency [11] | Potency [12] | Potency [19] | caspase-3 activation [13] -0.274% | outcome [14] | outcome [15] | outcome [16] | outcome [17]

Nc1cccc([N+](=O)[O-])c1
inactive: Potency [1] > 92 µM | Potency [2] > 92 µM | Potency [3] > 92 µM | Potency [4] > 92 µM | Potency [5] > 92 µM | outcome [6] | activity change, negative = cytotoxicity [7] -10.1% | Potency [8] | Potency [18] | Potency [9] | Potency [10] | Potency [11] | Potency [12] | Potency [19] | caspase-3 activation [13] 0.664% | outcome [14] | outcome [15] | outcome [17]
